Source: PubChem
gsp ag – activates gsp, the McCune-Albright syndrome mutation; gsp mutant cells, cAMP HTRF, 30 min; 0.13% of 340,000 active; Potency, µM (top dose mostly 76.9 µM), for the others: top-dose activation (cAMP increase), usual class: activators; active means well fitted activation curve with a large enough effect; inconclusive means small, poorly fitted or top-dose-only effect, or another doubt; inactive means no such curve, though single readings can be large or run the other way; cell line not stated here;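 further: phosphodiesterase inhibitor Ro 20-1724 added with compounds to block cAMP breakdown; potency means the concentration at half of the fitted maximal effect; nearly all actives have a fitted effect of over 60% in size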
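Cells in DMEM/10% FBS with G418 were pretreated with compounds in DMSO plus […] (300 uM stock) for 30 min at 37C. cAMP was measured by HTRF (cAMP-d2 plus anti-cAMP antibody-K) after 30 min at room temperature.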
Coupling enz – counter-screen for Giardia aldolase inhibitors: coupling enzyme system | 0.67% of 290,000 active | coupling enzyme system counterscreen, AmpLite Red fluorescence | activity change, negative = inhibition, % at 58.2 µM, hits read low; in the data active means activity change below about -30%; further: on the % scale 0 is the no-effect control and ±100 the full control effect
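Final compound at 57.5 uM, incubated 10 min at RT with coupling enzyme reagent (glyceraldehyde-3-phosphate), then 20 min with substrate and AmpLite Red detection. Fluorescence read at 525/598 nm; tests interference with the coupling assay, not aldolase inhibition.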
RXFP1 agonist – RXFP1 (human) receptor agonism; Q9HBX9; HEK293T-RXFP1 cAMP TR-FRET, 30 min; response scale: percent of porcine relaxin response, buffer zero; Potency, µM (doses to about 57.5 µM), inactives show at the top dose activation, actives largely listed as activators; 0.3% of 370,000 active; AID 2676; active means well fitted activation curve with a large enough effect; inconclusive means small, poorly fitted or top-dose-only effect; further: potency means the concentration at half of the fitted maximal effect; on the % scale 0 is the no-effect control and ±100 the full control effect; nearly all actives have a fitted effect of over 60% in size
Target sequence (Q9HBX9 whole entry, looked up): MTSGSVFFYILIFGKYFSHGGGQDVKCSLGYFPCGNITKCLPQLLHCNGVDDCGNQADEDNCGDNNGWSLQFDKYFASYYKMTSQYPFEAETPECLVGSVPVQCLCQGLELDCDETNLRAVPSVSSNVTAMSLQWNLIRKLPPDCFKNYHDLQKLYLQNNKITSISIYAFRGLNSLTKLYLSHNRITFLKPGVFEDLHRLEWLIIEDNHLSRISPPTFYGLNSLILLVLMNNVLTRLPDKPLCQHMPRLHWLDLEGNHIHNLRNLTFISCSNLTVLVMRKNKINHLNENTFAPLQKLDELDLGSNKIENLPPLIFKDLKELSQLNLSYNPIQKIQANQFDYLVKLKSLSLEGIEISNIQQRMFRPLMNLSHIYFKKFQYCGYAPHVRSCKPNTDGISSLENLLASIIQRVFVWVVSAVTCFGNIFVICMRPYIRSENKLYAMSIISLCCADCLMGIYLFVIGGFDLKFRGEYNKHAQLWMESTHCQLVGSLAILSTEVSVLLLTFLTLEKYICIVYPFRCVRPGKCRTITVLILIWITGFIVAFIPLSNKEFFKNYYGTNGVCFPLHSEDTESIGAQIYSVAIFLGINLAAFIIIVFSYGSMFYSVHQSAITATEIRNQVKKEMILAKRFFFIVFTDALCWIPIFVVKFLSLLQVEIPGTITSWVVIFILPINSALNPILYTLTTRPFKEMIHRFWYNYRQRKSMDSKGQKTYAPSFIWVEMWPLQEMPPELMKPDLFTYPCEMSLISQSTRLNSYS
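HEK293T cells stably expressing RXFP1 were pretreated with the PDE4 inhibitor Ro 20174, exposed to compounds for 30 min at 37C, lysed, and cAMP was read by TR-FRET. Data normalized to buffer (basal) and 29 nM porcine relaxin (100%).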
gsp antagonist – antagonists of gsp mutant (McCune-Albright syndrome); Potency, µM (doses to about 76.9 µM), without a hit: at the top dose activity change, negative = inhibition, usual class: inhibitors; 0.4% of 340,000 active; gsp-mutant cells, cAMP HTRF, 30 min; AID 624288; calls by dose curve; cell line not stated here;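 further: intracellular cAMP measured with PDE inhibitor Ro 20-1724 present during compound exposure; potency means the concentration at half of the fitted maximal effect; on the % scale 0 is the no-effect control and ±100 the full control effect; nearly all actives have a fitted effect of over 65% in size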
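Cells in G418 medium, seeded 16-24 h, 37C; buffer exchange to DPBS + 1 mM CaCl2, 0.5 mM MgCl2, 0.05% BSA; cpds in DMSO + […] (300 uM stock), 30 min 37C; HTRF cAMP detection.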
RXFP1 antagonist – antagonists of human relaxin receptor RXFP1; activity change, negative = inhibition, % at 57.5 µM; HEK293-RXFP1, relaxin-stimulated cAMP HTRF, 30 min; hits give low values; AID 1259400; 0.59% of 350,000 active; Q9HBX9;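 active means activity change of -60% or lower, but not beyond a set lower limit; inconclusive means change between -60% and -40%, or beyond the set limit; inactive means change above -40%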; further: on the % scale 0 is the no-effect control and ±100 the full control effect
Giardia killer – kills Giardia lamblia; Giardia lamblia trophozoite viability; activity change, % at 7.66 µM, hits read low; 0.15% of 340,000 active; AID 540267; in the data active means activity change below about -80%; inconclusive means between about -30% and that limit;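 further: parasites exposed to compound for two days anaerobically before the ATP read; on the % scale 0 is the no-effect control and ±100 the full control effect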
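Luminescent ATP signal served as the viability read-out, measured 15-30 min after adding ATP detection reagent to trophozoites that had been incubated with compounds for 48 hrs at 37 deg C anaerobically at 100 cells/well.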
Numbers without * were called inactive; ? = inconclusive; · = no result shown; [ ] = another dose, or the depositor's remark. A selection: hits, their analogues and other compounds. The true share with any hit is near 1.6%.

SMILES	gsp ag	Coupling enz	RXFP1 agonist	gsp antagonist	RXFP1 antagonist	Giardia killer
CCc1ccc(NC(=O)CSC2=Nc3ccccc3C3=NC(CC(=O)NC4CCCCC4)C(=O)N23)cc1 (stereo not given)	·	·	1.3%	·	-70.3*	·
Cc1cccc(CS(=O)(=O)c2ncc(Cl)c(C(=O)Nc3c(C)cccc3C)n2)c1	6.9%	·	1.1%	-13.8%	-96.2*	-16.5
CCOC(=O)Cc1ccc(NC(=O)N2CC(C)Oc3ccc(Cl)cc32)cc1 (stereo not given)	·	·	1.8%	·	-25.9	·
FC(F)Sc1ccc(NC(=S)NC(c2ccccc2)c2ccccc2)cc1	-19.5%	-1.1	-0.4%	-9.3%	-6.0	-0.6
O=c1[nH][nH]c(=S)n1C1CCCCC1	3.5%[15.4 µM]	-38.8*	0.5%	3.0%	-22.0	3.4
COCC1CCCN(C(=O)c2ccc3oc(Cc4ccc(Cl)cc4)nc3c2)C1 (stereo not given)	26.5%	·	6.5%	-5.2%	15.2	?
CC(=O)Nc1ccc(N=C(C2=C(O)c3ccccc3C2=O)c2ccccc2)cc1	-28.8%	-0.1	0.0%	35.5µM*	-12.2	7.7
Cc1ccccc1CS(=O)(=O)c1ncc(Cl)c(C(=O)Nc2ccc(F)cc2)n1	?	·	-0.5%	4.3%	-103.5*	-9.9
CCOc1ccc(C2C3=C(CCCC3=O)Nc3ccc4ncccc4c32)cc1 (stereo not given)	-15.6%	-2.4	-1.6%	?	-12.6	-0.2
O=c1cc(-c2ccccc2)oc2cc(O)c(O)c(O)c12	·	-44.6*	·	-23.0%	·	-13.3
CCc1c(-c2ccccc2)nc2sc3c(c2c1N)CCCC3	6.1%[15.4 µM]	0.5	0.3%	35.5µM*	-31.8	-3.4
COc1cc(C(=O)NCCc2sc(-c3cccc(F)c3)nc2C)cc(OC)c1OC	·	·	2.9%	·	-6.9	·
OC(CNCc1ccc(-c2ccccc2)cc1)c1ccccc1 (stereo not given)	3.0%[15.4 µM]	-1.6	1.8%	14.0%	-60.7*	-10.9
CCc1ccc(-c2nc(NC(=O)c3ccc(OCC(=O)Nc4ccc(F)cc4)c(OC)c3)sc2C)cc1	?	1.9	31.6µM*	20.3%	9.5	-0.4
C=CC1=C[C@@H](O)C2OC2C12OCCCO2 (stereo not given in full)	·	0.6	·	·	·	·
O=[N+]([O-])c1cc(CN2CCN(c3cccc(C(F)(F)F)c3)CC2)c2cccnc2c1O	-4.3%	-14.4	-1.8%	-0.3%	-25.4	7.2
CCC(C(=O)NCCCN1CCOCC1)n1c2ccccc2c2nc(=O)cc(C)n21 (stereo not given)	10.3%	·	0.4%	0.2%	-70.4*	-7.7
CCCC(O)(c1ccccc1)C(CN1CCOCC1)c1ccccc1 (stereo not given)	?	-4.2	-3.7%	4.4%	-14.2	8.6
CCOc1ccc(C(=O)c2cn(CC(=O)Nc3ccc(OC)cc3)c3cc4c(cc3c2=O)OCO4)cc1	·	·	25.1µM*	·	·	·
CCN(CC)CCOC(=O)c1ccc(N/C=C(/C#N)c2nc(-c3cc4ccccc4oc3=O)cs2)cc1	?	2.5	0.5%	5.8%	-8.7	-88.6*
CCN(Cc1ccc2c(c1)OCCO2)C(=O)CSc1nc(C)nc2sc(C)c(C)c12	-74.7%	·	2.1%	50.1µM*	-16.2	2.7
O=C(NC1CCCCCCC1)c1cc(COc2ccc3ncccc3c2)on1	3.4%[15.4 µM]	-0.4	4.0%	39.8µM*	-20.9	-16.8
COc1ccc(C(=O)Nc2ccc3[nH]ccc3c2)cc1	-1.2%[15.4 µM]	·	·	-7.4%	-4.2	-88.6*
CCN(CC)CCOC(=O)c1ccc(N/C=C(/C#N)c2nc(-c3ccc(OC)cc3)cs2)cc1	6.3%[15.4 µM]	-0.3	0.0%	4.6%	13.5	-7.8
CCOc1ccc(Oc2nc(NCC(C)C)nc(N3CCOCC3)n2)nn1	·	·	3.7%	·	-17.3	·
SMILES	gsp ag	Coupling enz	RXFP1 agonist	gsp antagonist	RXFP1 antagonist	Giardia killer
COc1ccc(COC(=O)N/N=C2/C[C@@H](O)[C@@H](O)[C@@H]3[C@@H]4C(=O)N(C5CCCCC5)C(=O)[C@H]4CC[C@@H]23)cc1	·	-1.5	·	·	·	·
Cc1ccc(NC(=S)NC2CCSc3ccccc32)cc1 (stereo not given)	-7.0%	-0.8	1.0%	-7.5%	-61.6*	9.6
Cc1cc(=O)c2c(O)c3c(O)cc(O)c4c5c(O)cc(O)c6c(O)c7c(=O)cc(C)c8c1c2c(c34)c(c65)c78	·	-9.7	·	·	·	·
CCCCOC(=O)CNc1n[nH]c(=S)[nH]c1=O	?	1.0	?	6.5%	-63.5*	10.8
CCOC(=O)N1CCN(CC(=O)c2ccc(O)cc2O)CC1	3.5%	0.0	0.0%	11.2µM*	9.4	6.9
O=C1c2[nH]nc(-c3ccccc3O)c2C(c2cccc(O)c2)N1Cc1ccco1 (stereo not given)	?	-0.2	0.6%	-4.5%	-20.1	3.4
O=C(CN1CCOCC1)NNc1c2ccccc2nc2ccccc12	10.0%	3.3	-5.0%	?	-62.2*	3.1
COc1cc(Br)cc(CN2CCN(C/C=C/c3ccccc3)CC2)c1O	1.1%	0.5	0.6%	4.3%	-4.8	-8.1
O=C(O)c1ccccc1Nc1ccc(CCc2ccc(Cl)c(Cl)c2)cc1	·	11.0	·	·	·	·
Cc1ccc(C)c(C(=O)OCC(=O)Nc2cccc(S(=O)(=O)N3CCCCC3)c2)c1	5.4%	·	-0.6%	25.1µM*	-1.6	-11.6
CNc1ccc(Br)cc(C(=O)/C=C/c2cccc(OC)c2OC)c1=O	-10.7%	-32.4*	-1.5%	12.1%	-7.3	-3.9
CC1(OC(=O)C2CCCC2)C(=O)C=C2C=C(c3ccsc3)N(CCN3CCOCC3)C=C2C1=O (stereo not given)	·	-43.8*	0.0%	·	·	·
CCC(=O)N1CCN(c2ccc(NC(=O)c3ccc([N+](=O)[O-])o3)cc2)CC1	9.7%[15.4 µM]	-6.7	1.2%	-31.8%	-10.3	?
O=C(NCC1CCCO1)c1sc(=S)n2c1[nH]c(=O)c1ccc(C(=O)N3CCCCC3)cc12 (stereo not given)	27.3%	3.1	0.9%	?	-3.6	0.7
CCOC(=O)/C=C(\C)Sc1cc(O)c2ccccc2c1O	1.8%	-86.0*	1.2%	-21.2%	9.8	-2.1
CCCOC(=O)c1c(-c2ccccc2)c(-c2ccccc2)nn(C)c1=O	·	·	1.9%	·	-65.3*	·
